Screens as filed in PubChem.
SUMO Mot1 rescue: yeast Mot1-301 growth rescue at high temperature, primary screen, SUMOylation pathway inhibitor project, S. cerevisiae, ATP luminescence, 38.5C | S. cerevisiae Mot1-301 growth rescue; percent above DMSO median, 100 means doubled | growth rescue, % at 18.8 µM | hit rate 1% among 320,000 | AID 2716, 2010;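 active means every valid replicate shows activation above 250% relative to neutral control wells; inactive means the rest, any valid replicate at or below 250%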;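 further: OY570 slx delta 5 strain wells were the positive control but not used for scaling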
tim10-1 inh: growth inhibitors of tim10-1 mutant yeast, primary screen, luminescence, uHTS; S. cerevisiae tim10-1 ts strain growth, BacTiter-Glo, 24 h; inhibition, % at 20 µM; hit rate 2.2% among 330,000; AID 463190, 2010;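 active means inhibition of at least 40%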;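 further: mutant grown at 25 °C; 0% = DMSO wells with yeast and 100% = wells holding no yeast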
PfHsp90 set2: growth inhibition of PfHsp90-expressing yeast, primary screen, antimalarial PfHsp90 inhibitor project, S. cerevisiae, BacTiter-Glo luminescence, single point, set 2. BacTiter-Glo ATP, 48 h; yeast lacking PDR1 and PDR3 efflux regulators. inhibition, % at 9.4 µM. hit rate 0.32% among 310,000;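 active means every replicate shows inhibition above about 80%, whatever the replicate mean, limit read from the data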;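 further: 0% = DMSO neutral controls and 100% = 20 µM radicicol positive controls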
TIM10 inh: growth inhibitors of isogenic TIM10 control yeast, primary screen, counter-screen for tim10-1 yeast inhibitor project, luminescence, uHTS. S. cerevisiae TIM10 strain growth, BacTiter-Glo luminescence, 24 h. inhibition, % at 10 µM. hit rate 1.4% among 330,000;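 active means inhibition of 40% or more at the single tested concentration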;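 further: wild-type TIM10 isogenic control strain grown at permissive 25 °C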
tim23-1 inh: growth inhibitors of tim23-1 mutant yeast, primary screen, luminescence, uHTS. hit rate 1.3% among 330,000. inhibition, % at 20 µM. S. cerevisiae tim23-1 growth, BacTiter-Glo luminescence, 24 h;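 active means growth inhibition of the mutant yeast at or above 50%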;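 further: temperature-sensitive mutant grown at 25 °C; plate controls were DMSO-treated mutant yeast for no effect and medium wells lacking yeast for full effect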
tim23-1 conf: tim23-1 mutant yeast growth inhibitors, confirmation, luminescence, single concentration. shares compounds with tim23-1 inh. hit rate 83% among 4,400. inhibition, % at 20 µM. S. cerevisiae tim23-1 growth, BacTiter-Glo luminescence, 24 h;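 active means inhibition above about 39% in either of two replicate wells at 20 µM, limit read from the data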;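 further: temperature-sensitive tim23-1 mutant grown at 25 °C; 0% = DMSO wells with yeast and 100% = medium wells without yeast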
* hit, by the source's call; . = not tested or not shown. Sampled rows, rich in hits. Any-hit rate of the full collection: about 4.4%.

SMILES	SUMO Mot1 rescue	tim10-1 inh	PfHsp90 set2	TIM10 inh	tim23-1 inh	tim23-1 conf
CC(C)(C)NC(=O)CSc1nc(-c2ccc(F)cc2)cs1	-10	15	3	3	77*	14
COc1ccc(CCN(/C=C2\Sc3ccccc3C2=O)C(C)=O)cc1OC	-28	15	.	21	50*	52*
COc1cccc(C(=O)Nc2nc3ccccc3s2)c1	20	10	1	22	36	.
CC(C)[C@H](NC(=O)c1ccc([N+](=O)[O-])cc1Cl)C(=O)N1CCN(C/C=C/c2ccccc2)CC1	22	9	-9	5	12	.
CCOc1ncccc1C(=O)OCC(=O)Nc1cccc(S(N)(=O)=O)c1	-17	3	-8	-4	10	.
O=C(Nc1cc(-c2ccccc2)[nH]n1)c1ccccc1	10	-47	7	32	52*	56*
COc1cc(C=O)c(Br)cc1OCc1ccc(C)cc1	2	13	-111	39	65*	57*
O=C1CC(N2CCN(S(=O)(=O)c3ccccc3F)CC2)C(=O)N1c1ccccc1F (stereo unspecified)	.	.	22	.	.	.
C=CCNC(=O)c1n[nH]c2c1CC(C(C)(C)CC)CC2 (stereo unspecified)	-25	36	-2	21	53*	56*
CC(C(=O)N1c2ccccc2CC1C)N1CCN(S(=O)(=O)c2ccccc2F)CC1 (stereo unspecified)	0	9	-6	0	18	.
O=C(/C=C/c1c(F)cccc1Cl)N1CCc2ccccc2C1	9	20	-96	12	59*	59*
CC(=O)Nc1ccc(C2=CC(=O)C[C@H](c3ccc(Cl)cc3)C2)cc1	10	19	-24	16	51*	42*
COc1cccc(NC(=O)N2CCCC2C(=O)NCc2ccc(Cl)cc2)c1 (stereo unspecified)	10	2	-27	5	13	.
CC(=O)c1cccc(S(=O)(=O)Nc2cc(C(F)(F)F)ccc2N2CCOCC2)c1	.	4	-3	3	19	.
CSc1cccc(CN2CCC(n3nccc3NC(=O)C3CC3)CC2)c1	.	-11	1	-8	50*	15
CC1Cc2ccccc2N1C(=O)COC(=O)c1ccc([N+](=O)[O-])o1 (stereo unspecified)	-11	34	-10	34	57*	48*
COc1ccc(O)c(C(=O)c2cnn(C(=O)c3cc(C)oc3C)c2)c1	145	29	13	7	58*	55*
COc1cccc(CN(C)C(=O)CCN=C2NS(=O)(=O)c3ccccc32)c1	7	-7	5	6	2	.
CSc1ccc(/C=C(\C#N)C(=O)NC2CCCCC2)cc1	9	35	17	31	50	51*
CCC(C)C(=O)Nc1nc2ccc(OC)cc2s1 (stereo unspecified)	6	32	-15	27	52*	51*
Cc1cc(NC(=O)CSc2ncccn2)no1	-7	-5	16	-16	5	.
Cc1ccc(C(=O)O/N=C(\N)c2ccc(Br)cc2)cc1C	6	36	-1	21	21	.
CCCN(CC(=O)Nc1ccccc1OC)C(=O)c1cc(-c2cccs2)nn1-c1ccccc1	0	9	.	-11	23	.
COc1cccc(CNC(=O)CCC2CCCN(C(=O)c3ccccc3N(C)C)C2)c1 (stereo unspecified)	0	22	-5	10	18	.
O=C1SC(c2ccccc2)=C/C1=C\N1CCCCC1	2	36	-55	3	63*	39*
CCOC(=O)Cc1csc(NC(=O)c2ccc(Br)o2)n1	-3	-10	8	-9	15	.
COc1ccc2oc(C(=O)CCC(=O)O)c(N)c2c1	-21	-8	11	-4	7	.
O=C(CSc1cccs1)Nc1ccc2ccccc2c1	37	0	-19	30	55*	57*
Cc1c(C(=O)c2ccc(F)cc2F)c2ccccn2c1CCC#N	47	27	19	15	18	.
Cc1cccc(Oc2nc(-c3ccccn3)nc3ccccc23)c1	0	40	-4	26	51*	46*
